Sampled rows, rich in hits. Any-hit rate of the full collection: about 12%.
Sfp PPTase inh: qHTS Assay for Inhibitors of Bacillus subtilis Sfp phosphopantetheinyl transferase (PPTase); 4'-phosphopantetheinyl transferase ffp (Bacillus subtilis), Q9F4F7; Biochemical Sfp PPTase activity, qHTS; Potency, µM, without a hit: largest response in the series, negative = inhibition, usual class: inhibitors; 310,000 compounds, 3.5% hits; AID 1490, 2009;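 further: the enzyme is Sfp with the accession as filed and its product quenches rhodamine fluorescence; potency means the concentration at half of the fitted maximal effect; 0% = enzyme reaction without inhibitor and -100% = no enzyme wells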
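Fluorescence-quenching assay: 15 nM Sfp-PPTase preincubated 15 min at room temperature with compound, then 5 uM rhodamine-CoA and 12.5 uM BHQ-2-labelled YbbR peptide added. Fluorescence (ex 525/em 598 nm) read at start and after 30 min; difference gives rate.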
G9a inh: qHTS Assay for Inhibitors of Histone Lysine Methyltransferase G9a. G9a H3K9 monomethylation, AlphaScreen, 2 h. Potency, µM (top dose mostly 102 µM), without a hit: top-dose activity, negative = inhibition, actives largely listed as inhibitors. 350,000 compounds, 8.8% hits. Histone-lysine N-methyltransferase EHMT2 (Homo sapiens), Q96KQ7; further: potency means the concentration at half of the fitted maximal effect; on the % scale 0 is the no-effect control and ±100 the full control effect; nearly all actives have a fitted effect of over 75% in size
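G9a (20 nM) was preincubated 15 min with compound, then reacted 2 h at room temperature with 500 nM biotin-H3K9 peptide and 20 µM SAM. Monomethyl-H3K9 detected by AlphaScreen using anti-H3K9me1 antibody.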
JMJD2A Tudor inh: qHTS Assay for Inhibitors of JMJD2A-Tudor Domain. Potency, µM (doses to about 114 µM), inactives show at the highest dose activity change, negative = inhibition, hits mostly inhibitors. AlphaScreen JMJD2A-Tudor / H3K4me3 peptide binding. 390,000 compounds, 4.4% hits; further: potency means the concentration at half of the fitted maximal effect; on the % scale 0 is the no-effect control and ±100 the full control effect; nearly all actives have a fitted effect of over 50% in size
BAZ2B inh: qHTS Assay for Inhibitors of BAZ2B; AlphaScreen BAZ2B-H3K14Ac peptide displacement; Potency, µM (highest dose often 114 µM), for inactives: at the highest dose activity change, negative = inhibition, hits mostly inhibitors; 360,000 compounds, 4.4% hits; AID 504333, 2011; further: potency means the concentration at half of the fitted maximal effect; on the % scale 0 is the no-effect control and ±100 the full control effect; nearly all actives have a fitted effect of over 60% in size
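AlphaScreen displacement of biotin-H3(5-23)K14Ac peptide (50 nM final) from BAZ2B (50 nM final) in PBS pH 7.4, 0.01% Tween-20; complex preformed 30 min RT, then compounds (top 110 uM) 30 min RT, beads 20 min dark.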
HP1b chromo inh: HTS for Inhibitors of HP1-beta Chromodomain Interactions with Methylated Histone Tails. Chromobox protein homolog 1 (Homo sapiens), P83916. AlphaScreen HP1-beta / biotin-H3K9me3 peptide binding. Potency, µM (doses to about 114 µM), inactives show at the highest dose activity change, negative = inhibition, hits mostly inhibitors. 390,000 compounds, 0.56% hits. AID 540317, 2011; further: potency means the concentration at half of the fitted maximal effect; nearly all actives have a fitted effect of over 70% in size
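Compound inhibition of the preformed complex between 50 nM HP1-beta and 50 nM biotinylated H3K9me3 peptide was read by AlphaScreen. Buffer was PBS pH 7.4 with 0.01% Tween-20. Incubations ran 30 min at room temperature, with 10 ug/mL donor/acceptor beads.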
12-hLO cuvette: Cuvette-Based Assay for Inhibitors of 12-hLO (12-human lipoxygenase): 8HQ Series - Round 1; shares compounds with BAZ2B inh; purified 12-hLO, cuvette UV 234 nm product formation; Potency, µM, actives largely listed as inhibitors; 35 compounds, 60% hits; AID 2163, 2009;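 active means compounds that slowed 12-hLO product formation enough to yield a measured IC50 potency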
KDM4E inh: Inhibitors of Human Jumonji Domain Containing 2E (JMJD2E): 8HQs - Round 1 | AID 493212, 2011 | shares compounds with BAZ2B inh | Potency, µM (series often up to 57 µM), without a hit: at the highest dose activity, negative = inhibition, hits mostly inhibitors | JMJD2E demethylase, FDH-coupled NADH fluorescence (FDH is formaldehyde dehydrogenase) | 130 compounds, 89% hits
ME-1 growth: qHTS Assay for Compounds Blocking the Interaction Between CBF-beta and RUNX1 for the Treatment of Acute Myeloid Leukemia: ME-1 cellular proliferation; 140 compounds, 20% hits; Potency, µM (titrated, usually from 56.1 µM), for the others: at the top dose activity change, negative = inhibition, hits mostly inhibitors; shares compounds with BAZ2B inh; ME-1 cell proliferation, ATP luminescence, 48 h
* = called active by the depositor; ? = inconclusive; . = no result shown; ! = repeats disagree; [ ] = another dose, or the depositor's remark. Unless noted, the call rests on the fitted dose curve; in most records, active means well fitted curve in the direction sought with a large enough effect; inconclusive means small, poorly fitted or top-dose-only effect, or another doubt; inactive means no such curve, though single readings can be large; an effect the other way counts as inactive or inconclusive.

SMILES	Sfp PPTase inh	G9a inh	JMJD2A Tudor inh	BAZ2B inh	HP1b chromo inh	ME-1 growth	others
c1ccc(-c2nnc(-c3ccccn3)nc2NC2CCCCC2)cc1	1%	-4%	3.2µM*	1.8µM*	19%	7.1µM*
COc1ccc2[nH]c(C(=O)Nc3ccc(C)c(F)c3)cc2c1	?	.	-6%	-13%	22%	.
O=C(NCc1cccnc1)C1CCCN1S(=O)(=O)c1ccc(Cl)cc1 (stereo not given)	4%	35%	-4%	-1%	55%	.
CCC(=O)NC(c1cccs1)c1cc(Br)c2cccnc2c1O (stereo not given)	.	-34%[12.7 µM]	.	71µM*	.	.	12-hLO cuvette=14µM*;KDM4E inh=20µM*
S=C(NCc1ccco1)N1CCOCC1	4%	-27%	-4%	-18%	17%	-10%[25.6 µM]
COc1ccc(CSc2ccc(-c3nc4ccccn4c3NCc3ccccc3)cc2OC)cc1	.	10%[2.33 µM]	?	-34%	37%	.
COc1ccc(-c2nc3c4ccccc4ccn3c2CN2CCCCC2)cc1OC	10%	?	?	?	-19%	.
Oc1cccc(O)c1O	40µM*	3.5µM*	.	.	.	1%
C=C1c2cccc(O)c2C(O)=C2C(=O)[C@]3(O)C(O)=C(C(N)=O)C(=O)[C@@H](N(C)C)[C@@H]3[C@@H](O)[C@H]12	35µM*	-160%[59 µM]	7.1µM*	3.5µM*	-8%	-24%
CC(C)NNC(=O)c1ccncc1	21%	11µM*!	-15%	0%	41%	8%
CCN(CC)c1cc(C)c2cc(NC(=O)c3ccccc3OC)ccc2n1	13%	67%[59 µM]	18%	-5%	91%	.
COc1ccccc1C(=O)Nc1cccc2c1CCCC2	10%	2%	-6%	-31%	21%	.
COc1cccc(NC2c3ccccc3C(=O)N2Cc2ccccc2Cl)c1 (stereo not given)	3%	.	-20%	-18%	5%	.
CC(C)NCC(O)COC1C2CC3CC(C2)CC1C3 (stereo not given)	5%	-26%	-8%	-1%	22%	.
O=[N+]([O-])c1ccc(O)c(/C=N/NC2=NS(=O)(=O)c3ccccc32)c1	29%	?	20µM*	1.8µM*	42%	?
CC(C)(C)CN1CCNC(=O)C1CC(=O)NCCc1ccccc1F (stereo not given)	-6%	.	-8%	?	33%	.
CCCC(=O)NC(c1cccs1)c1cc([N+](=O)[O-])c2cccnc2c1O (stereo not given)	2.5µM*	?	14µM*	7.9µM*	-7%	?
NCC(=O)Nc1ccc(Cl)cc1C(=O)c1ccc[nH]1	17%	25µM*	-12%	?	38%	4.9µM*
O=C1N/C(=C/c2cccn2-c2ccc(F)cc2)C(=O)N1Cc1ccccc1	-8%	-30%[59 µM]	-22%	-9%	10%	.
CN=c1scc(-c2ccccc2F)n1/N=C/c1ccc(O)c(O)c1O	3.2µM*	13µM*	32µM*	7.9µM*	28µM*	4.5µM*
CCOc1ccc(NC2=C(Cl)C(=O)N(C3CCCCC3)C2=O)cc1	19%	?	?	-23%	-12%	.

High-throughput results: PubChem, National Center for Advancing Translational Sciences (NCATS)
